This is an account of results in PubChem BioAssay (NCATS).

Several values for one entry are separate records, joined by “and”; a condition that tells them apart may be missing. Equal values may be shown once. Records with an inconclusive call do not appear. Values without a mark were called inactive. Calls follow the shape of the dose curve; as a rule, active = well fitted cell-killing curve with a large enough effect in the repeat runs; inconclusive = weak or mixed curves; inactive = flat fitted curve, though single readings scatter.
% is scaled to controls: 0 for no effect and ±100 for the full control effect.

This assay can be described thus: qHTS assay for small molecule agonists of the antioxidant response element (ARE) signaling pathway measured by Nrf2-dependant transcriptional activity - cell viability counter screen (AID 720653). Conditions: ARE-bla HepG2 viability, CellTiter-Glo ATP luminescence, 16 h; stronger effect = lower value. An excerpt:
National Center for Advancing Translational Sciences [NCATS] NIH Chemical Genomics Center [NCGC] U.S. Environmental Protection Agency [EPA] National Institutes of Environmental Health Sciences [NIEHS] National Toxicology Program [NTP] Assay Overview: Oxidative stress has been implicated in the pathogenesis of a variety of diseases ranging from cancer to neurodegeneration. The antioxidant response element (ARE) signaling pathway plays an important role in the amelioration of oxidative stress. The CellSensor ARE-bla HepG2 cell line (Invitrogen) can be used for analyzing the Nrf2/antioxidant response signaling pathway. Nrf2 (NF-E2-related factor 2) and Nrf1 are transcription factors that bind to AREs and activate these genes. The CellSensor ARE-bla HepG2 cell line contains a beta-lactamase reporter gene under control of the Antioxidant Response Element (ARE) stably integrated into HepG2 cells. The activation of the report gene under culture conditions can be detected by fluorescence intensity. The cytotoxicity of the compounds against the ARE-bla HepG2 cell line was quantified by measuring the intracellular ATP content.
Assay Protocol Summary: ARE-bla HepG2 cells were dispensed at 2,000 cells/5 ul/well in 1536-well black wall/clear bottom plates using a Multidrop Combi (ThermoFisher Scientific, Waltham, MA) dispenser. After the assay plates were incubated at 37C/5% CO2 for 5 hrs, 23 nL of compounds dissolved in DMSO, positive controls or DMSO only was transferred to the assay plate by a pintool work station (Kalypsys, San Diego, CA). The plates were incubated at 37C/5% CO2 for 16 hrs. After 1 uL of LiveBLAzer B/G FRET substrate was added using a Flying Reagent Dispenser (FRD) (Aurora Discovery, San Diego, CA), the assay plates were incubated at room temperature for 2 hrs. The fluorescence intensity was measured by an Envision (PerkinElmer, Shelton, CT) plate reader. Cell viability using CellTiter Glo viability assay (Promega, Madison, WI) was also measured by adding 4 ul/well of CellTiter-Glo reagent into the same assay plate using a FRD. After 30 min incubation at room temperature, the luminescence intensity in the plates was measured using a ViewLux (PerkinElmer) plate reader.
A general note: In qHTS, concentration-response curves come from the screen itself.
On to `CC(O)CCl` (stereo not given), for which the max response was -0.544% and -11.8%.
Consider `OCC(Br)CBr` (stereo not given), for which the max response is -0.194%.
The result for `Nc1ccc(Br)cc1` reads -4.77%; that for `CC(C)(c1ccccc1)c1ccc(O)cc1`, 9.52% and -12.4%.
With `O=C(O)COc1ccc(Cl)cc1Cl` the figure was -0.488% [middle of 4 runs].
With `ClC1=C(Cl)C2(Cl)C3C4CC(C5OC45)C3C1(Cl)C2(Cl)Cl` (stereo not given) the figure was -3.29%; with `CCCCSP(=O)(SCCCC)SCCCC`, 12.3%; with `Clc1cccc(C(Cl)(Cl)Cl)n1`, 1.86% and -5.38%.
On to `ClC(Cl)=C(Cl)Cl`, for which the max response was 5.48% and 2.15%.
The result for `COc1ccc(C=O)cc1OC` reads -2.79% and -2.46%; that for `C=CC(=C)C`, -2.67%.
The result for `CC(C)(C)OO` reads 15% and -27.6%.
With `C/C=C/c1ccc2c(c1)OCO2` the figure was -6.6%.
Regarding `C=CC(=O)OCC`, the max response was -9.08%.
`C=CC(N)=O`: the max response is -3.97% and 4.84% and 3.74%.
The result for `BrCCBr` reads 2.36% and -0.33%.
The result for `C[C@H]1CCCC(=O)CCC/C=C/c2cc(O)cc(O)c2C(=O)O1` reads -27% and -18.5%; that for `CCCOC(=O)c1ccccc1C(=O)OCCC`, 2.53% and -0.566%.
With `ClC1=C(Cl)C2(Cl)C3C4C=CC(C4)C3C1(Cl)C2(Cl)Cl` (stereo not given) the figure was -5%; with `CCN(CC)c1ccccc1`, 7.99%; with `CC(C)Nc1nc(Cl)nc(NC(C)C)n1`, -2.76%.
Turning to `CCCSC(=O)Cl`, the max response is -4.21%.
On to `CCCCCCCC(=O)Cl`, for which the max response was 7.34%.
The result for `O=C(O)C1C2CCC(O2)C1C(=O)O` (stereo not given) reads -12.2%; that for `Cc1ccccc1N`, -8.44% and 1.06%; that for `CCSC(=O)Cl`, 0.254%.
`O=C(Cl)C(Cl)(Cl)Cl`: the max response is -1.42%.
The result for `CN=C=S` reads 4% and -4.66%.
With `c1nc[nH]n1` the figure was 12.8%.
The result for `CC(C)(C)C(=O)C(Oc1ccc(Cl)cc1)n1cncn1` (stereo not given) reads 5.28% and -3.18%; that for `c1ccc2c(c1)CCCC2`, -5.84%.
For the compound `O=[N+]([O-])c1cccc2ccccc12`, the max response is 8.97% and -15.3%.
Consider `C1CCC2CCCCC2C1` (stereo not given), for which the max response was 2.05%.
The result for `CNC(=O)N(C)c1nnc(C(C)(C)C)s1` reads 4.89%.
The result for `ClCBr` reads -6.45%.
The result for `Brc1ccc(Oc2cc(Br)c(Br)cc2Br)c(Br)c1` reads -1.22% and 3.3% and -21%; that for `Clc1nc(Cl)nc(Cl)n1`, -4.92% and -7.17%.
Consider `C=CCc1ccc(OC)cc1`, for which the max response is 2.85%.
The result for `CC(C)N1C(=O)c2ccccc2NS1(=O)=O` reads 7.65%.
The result for `CCCC(=O)Cl` reads 18.2%.
